Reference: PubChem BioAssay AID1259343 (VanderVen Lab, College of Veterinary Medicine, Cornell …, 2017)
Among all 6,200 compounds or so, about 2,900 (47%) were called active. So high a share suggests a set chosen from earlier hits. Some of the results follow. Unmarked numbers belong to inactive results. Rule as the data show it: active = inhibition above about 50%; inactive = the rest.

experiment: Mycobacterium tuberculosis growth inhibition, primary screen (AID 1259343); settings: inhibition: at 10 µM, stronger effect = higher value; outcome: 10 uM

Row | SMILES | inhibition
1 | N#Cc1ccc(C2C=C(c3ccc(Br)cc3)Nc3nc(C(F)(F)F)nn32)cc1 (stereo not given) | 90.9% (active)
2 | Fc1ccc(NN=Cc2ccccn2)c(F)c1 | 103% (active)
3 | OCC1CCCN(c2ncnc3sc4c(c23)CCCC4)C1 (stereo not given) | 20.6%
4 | Clc1ccccc1-c1nnc(SCc2ccccc2)o1 | 74.3% (active)
5 | COc1ccc2c(c1)CC(c1nc(Cc3ccc(F)cc3)no1)CO2 (stereo not given) | 63.1% (active)
6 | O=C(O)Cc1ccc(NC(=O)c2cccc(Br)c2)cc1 | 89.2% (active)
7 | Clc1ccc(Cn2ncc3c(Nc4ccc(Cl)cc4)ncnc32)cc1 | 9.84%
8 | CC(=O)Nc1cc(C)nn1-c1nc(C)cc(=O)[nH]1 | 100% (active)
9 | O=C1C(=Cc2cccs2)CCC1=Cc1cccs1 | 103% (active)
10 | CCc1ccc(Nc2ncnc3c2nnn3C)cc1 | 69.2% (active)
11 | Cc1cc(NC(=O)c2ccc(Cl)cc2)n(-c2nc3c(c(=O)[nH]2)CCC3)n1 | 101% (active)
12 | COc1cccc(-c2cc3c(Nc4ccc5c(c4)OCO5)nccc3n2C)c1 | 85.6% (active)
13 | Cn1c(=NN=CC(Cl)=Cc2ccccc2)sc2ccccc21 | 88.7% (active)
14 | CCOC(=O)C(C#N)=Cc1cn(CCC#N)nc1-c1ccc(Br)cc1 | -13.1%
15 | Cc1ccc(Sc2ccc(C(=O)NC3CC3)cn2)cc1 | 11.2%
16 | CC(Oc1ccc(C(N)=O)cc1)C(=O)c1ccc(Br)cc1 (stereo not given) | 71.9% (active)
17 | CN(CCCc1ccccc1)Cc1nc(C2CC2)no1 | 78.2% (active)
18 | CC(=O)NCCC(=O)Nc1ccc(Oc2ccc(C#N)cc2)c(Cl)c1 | -2.79%
19 | CCCCCOc1ccc(C(=O)N2CCC(O)(c3ccccc3)CC2)cc1OCCCCC | 35.2%
20 | COc1ccc(NC(=O)Nc2cccc(-c3ccc(N4CCCC4)nn3)c2)cc1 | 66.1% (active)
21 | Nc1ccc(Oc2ccc(Br)cc2)cc1 | 39.8%
22 | COC(=O)C1=C(O)C(C(=O)OC)C(c2cccs2)C(C#N)(C#N)C1c1cccs1 (stereo not given) | 4.02%
23 | O=C(Nc1ncccc1OC(F)F)c1cncc(Br)c1 | 89.3% (active)
24 | O=C(c1ccc2c(c1)OCCO2)N1CCOC(CCc2ccccc2)C1 (stereo not given) | 39.8%
25 | COCCn1c(SC(C)C)nc2ccc(Br)cc2c1=O | -18.7%
26 | O=C(Nc1ccc(Oc2ccccc2)nc1)C1CCN(C(=O)c2ccco2)CC1 | 90.5% (active)
27 | CC(C)S(=O)(=O)c1ccc(C(=O)Nc2onc3c2CCC3)cc1 | 84.8% (active)

Row | SMILES | inhibition
28 | CCN(CCS(=O)(=O)c1cc(Cl)ccc1Cl)CC(=O)NC(C)C | -1.76%
29 | c1cncc(-c2nc(N3CCCC4CCCCC43)c3ccccc3n2)c1 (stereo not given) | -13.1%
30 | CCOc1ccc(C2C(c3nc4ccccc4s3)=C(O)C(=O)N2c2cc(C)on2)cc1OC (stereo not given) | 46.5%
31 | CC(O)CNc1ncnc2c1c(-c1ccccc1)cn2-c1ccc(Cl)cc1 (stereo not given) | 99.4% (active)
32 | CCN=c1scc(-c2ccc3c(c2)OCCO3)n1N=Cc1cc(C)ccc1C | 87.5% (active)
33 | C=CCN(c1ccccc1)S(=O)(=O)c1ccc(Br)cc1Cl | 27.3%
34 | N#Cc1ccccc1Sc1ccc(C(N)=O)cc1 | -41.2%
35 | O=C(Nc1ccc(-c2ccccc2)cc1Cl)C1CC1 | 92.4% (active)
36 | C=CCn1c(COc2ccc3ccccc3c2)nc2ccccc21 | 26.8%
37 | Cc1cc(NC(=O)COc2ccc(Cl)cc2Cl)n(-c2nc(C)c(C)c(=O)[nH]2)n1 | -28.7%
38 | C=CCNC(=S)NN=C1CCC=C1CCCCC | 21.5%
39 | CCOC(=O)N1CCN(S(=O)(=O)CCCOc2ccc3c(c2)OCO3)CC1 | 32.5%
40 | Cc1ccc2oc(=O)n(CCCOc3ccccc3C)c2c1 | 95.8% (active)
41 | O=S(c1ccccc1)c1ccc2nnnn2n1 (stereo not given) | -44%
42 | CCc1nnsc1C(=O)Nc1cc(F)c(N2CCCC2)c(F)c1 | 37.1%
43 | OC(CN1CCOCC1)Cn1c2ccc(Br)cc2c2cc(Br)ccc21 (stereo not given) | 86.8% (active)
44 | O=C(N/N=C(\CC(=O)c1cccs1)C(F)(F)F)c1cccc(Br)c1 | 103% (active)
45 | COc1ccc2cc(C(=O)C3CCCN(C(=O)CCC(=O)c4ccc(F)cc4)C3)ccc2c1 (stereo not given) | 87.2% (active)
46 | O=c1cc(O)c2sc3nc(C4CC4)cc(C(F)(F)F)c3c2[nH]1 | 38.2%
47 | O=C(NS(=O)(=O)CCc1ccccc1)c1cccs1 | 57% (active)
48 | COc1ccccc1-c1nnc(SCC(=O)c2ccc3c(c2)OCO3)o1 | -33.1%
49 | COCC(C)NC(=O)c1ccc(CSc2ccccc2)o1 (stereo not given) | -22.4%
50 | c1ccc(CNc2nc(-c3ccccc3)nc3ccccc23)cc1 | -8.46%
51 | FC(F)(F)c1ccccc1CCNc1nncc(-c2ccccc2)n1 | -20%
52 | O=C(O)c1cc([N+](=O)[O-])ccc1NCCCc1ccccc1 | -0.63%
53 | Clc1ccccc1CSc1nnc(-c2ccc[nH]2)o1 | -6.43%
54 | COc1cc2c(cc1NC(=O)CC(C)=NNC=O)oc1ccccc12 | 95.5% (active)

Row | SMILES | inhibition
55 | C=C(C)CNC(=S)NN=CC1=CCC2CC1C2(C)C (stereo not given) | 23%
56 | O=C(c1ccc(Oc2ccc(Cl)cc2)c(F)c1)N1CCC(O)CC1 | 5.66%
57 | COc1ccc(OC)c(Nc2nc(Cl)nc(Nc3cc(OC)ccc3OC)n2)c1 | 1.76%
58 | FC(F)(F)c1cccc(N2CCC(N=Cc3ccccc3C(F)(F)F)=N2)c1 | 50.2% (active)
59 | Cc1nc(SCc2nc3ccccc3o2)c2ccccc2n1 | 51.7% (active)
60 | O=C(CN1CCN(C(=O)C2CCCO2)CC1)Nc1ccc(-c2ccccc2)cc1 (stereo not given) | 4.56%
61 | Cc1nonc1OCCCNc1ccc([N+](=O)[O-])cc1 | 37.2%
62 | CC1(C)OCC(CN2C(=O)c3ccccc3NC2c2c[nH]c3cnc(OCc4ccccc4)cc23)O1 (stereo not given) | 32.8%
63 | COc1ccc(C2=NOC(CNCc3cccc(C(F)(F)F)c3)C2)cc1 (stereo not given) | 43.6%
64 | O=S(=O)(Nc1c(F)cccc1F)c1cccc(Br)c1 | 4.09%
65 | C=CCNC(=O)CSc1nnc(-c2cccs2)o1 | 99.4% (active)
66 | NC(Cc1ccc(F)cc1)c1csc(Nc2nccc(C(F)(F)F)n2)n1 (stereo not given) | 66.7% (active)
67 | O=C(Nc1cccc(-c2nc3c(s2)CCCC3)c1)C1CC1 | 7.39%
68 | N#Cc1c(Cl)nsc1NCCC1CC2CCC1C2 (stereo not given) | 96.1% (active)
69 | O=C1CCC(C(=O)Nc2ccc(Oc3ccccc3)cc2)N1 (stereo not given) | 29.5%
70 | O=C(Nc1ncc(SCCN2CCCC2)s1)[C@]1(c2ccc(S(=O)(=O)C3CC3)cc2)C[C@H]1C1CCCCC1 | 17.1%
71 | Cc1cc(C(C)(C)CC(C)(C)C)ccc1OCCOCC[N+](C)(C)Cc1ccccc1 | 87.5% (active)
72 | O=C(O)c1c[nH]c2c(ccc3ccccc32)c1=O | inactive
73 | CCOC(=O)c1c(NC(=O)CCl)sc(C(=O)OC)c1CC(=O)OC | -17.1%
74 | O=[N+]([O-])c1ccc(Oc2ccc([N+](=O)[O-])cc2)cc1 | 98.6% (active)
75 | O=C(CC1CCCC1)NCCCNC(=O)CC1CCCC1 | 7.09%
76 | Brc1ccccc1CNCC1COc2ccccc2O1 (stereo not given) | -26.4%
77 | O=C(c1cc(COc2ccc3c(c2)CCCC3)on1)N1CCC(c2ccncc2)CC1 | 36.6%
78 | c1ccc(-c2cnc(CSc3nnnn3C3CC3)o2)cc1 | 18.6%
79 | CC(C)c1nc(Cn2ccnc2-c2ccc(C3CCCCO3)s2)no1 (stereo not given) | -7.76%
80 | CN(C)C=Nc1ccc(OC(F)F)c(Cl)c1 | 92% (active)
81 | O=C(OC1CCc2[nH]c3ncccc3c2C1)c1ccccc1 (stereo not given) | -5.27%

Row | SMILES | inhibition
82 | CC(C)(C)c1ncc(CNc2ccc(OCC(F)(F)F)nc2)s1 | 76.1% (active)
83 | NCC(=O)Nc1ccc(-c2cccc3ccsc23)cc1F | 7.93%
84 | c1ccc(OCc2noc(CN3CCN(c4ccccn4)CC3)n2)cc1 | 43%
85 | CCOP(=O)(Oc1ccccc1)c1c([N+](=O)[O-])cc(C(F)(F)F)cc1[N+](=O)[O-] (stereo not given) | 94.9% (active)
86 | CC(=O)N=c1c(Nc2ccc(Cl)cc2)nc(=O)[nH]n1C | 85.5% (active)
87 | CCCCC(CC)COCCCNC(=O)c1ccc(-c2ccc3c(c2)OCO3)s1 (stereo not given) | 89.3% (active)
88 | Cc1nccc(-c2ccc(NC(=O)/C=C/c3csc(C)n3)cc2)n1 | 86.2% (active)
89 | CC(NC(=O)c1cncc(Br)c1)c1ccc(Cl)cc1 (stereo not given) | 86.8% (active)
90 | CC(NC(=O)c1ccc(Br)o1)c1ccc(Cl)s1 (stereo not given) | -46.6%
91 | Cn1nnnc1SCC(=O)Nc1ccc2oc3ccccc3c2c1 | 36.7%
92 | O=C(Cn1ncc(Cl)c(Cl)c1=O)Nc1ccc2ccccc2c1 | 11%
93 | CS(=O)(=O)Nc1cc(Cl)ccc1Sc1ccc(F)cc1 | 76.2% (active)
94 | Cc1n[nH]c(C)c1CCCCCOc1cccc(Cl)c1 | 99.2% (active)
95 | Fc1ccc(Nc2nnc(-c3ccc(Br)s3)o2)c(F)c1 | 87.9% (active)
96 | O=C(NNC(=O)C12CC3CC(CC(C3)C1)C2)c1sccc1-n1cccc1 | 61.1% (active)
97 | COc1ccc(-c2oncc2-c2ccccc2)c(O)c1 | -29.6%
98 | N#CC(=Cc1ccc(Cl)cc1)c1nc(C2CC2)cs1 | 20.5%
99 | O=C(CC1CCCCC1)NCc1ccn(-c2ccccc2F)n1 | 25.1%
100 | O=C(NS(=O)(=O)c1ccc(Cl)cc1F)c1cccc2cn[nH]c12 | 22.9%
101 | O=C(O)c1ccc(F)c(COc2ccc(F)cc2)c1 | 18.4%
102 | O=C(Nc1ccc(I)cc1)Nc1ccc(Cl)c(Cl)c1 | -0.68%
103 | COc1ccc(Oc2ccc3c(C4CC4)noc3n2)c(F)c1 | 61.2% (active)
104 | Fc1ccc(C2C=C(c3ccccc3)Nc3nc(C(F)(F)F)nn32)cc1F (stereo not given) | 3.02%
105 | O=C(CCc1ccccc1)C1CCCN(Cc2nc(CC3CC3)no2)C1 (stereo not given) | inactive
